From publication PMC4336329 (PLoS ONE, 2015)
Screen size: about 310,000 compounds; about 14,000 (4.5%) showed an effect of 50% or more. Effects have a minus sign here. For the sample, strong results were picked, then their nearest neighbours and some compounds at random.

These molecules were tested against human ether-à-go-go-related gene (hERG) potassium channel (human, UniProt Q12809) (assay: primary screen, population patch clamp on CHO cells stably expressing hERG; higher = less effect of the substance).
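Further: peak tail current of the secondary pulse compared with the same well before compound.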

human ether-à-go-go-related gene (hERG) potassium channel, sequence (Q12809 whole entry, looked up): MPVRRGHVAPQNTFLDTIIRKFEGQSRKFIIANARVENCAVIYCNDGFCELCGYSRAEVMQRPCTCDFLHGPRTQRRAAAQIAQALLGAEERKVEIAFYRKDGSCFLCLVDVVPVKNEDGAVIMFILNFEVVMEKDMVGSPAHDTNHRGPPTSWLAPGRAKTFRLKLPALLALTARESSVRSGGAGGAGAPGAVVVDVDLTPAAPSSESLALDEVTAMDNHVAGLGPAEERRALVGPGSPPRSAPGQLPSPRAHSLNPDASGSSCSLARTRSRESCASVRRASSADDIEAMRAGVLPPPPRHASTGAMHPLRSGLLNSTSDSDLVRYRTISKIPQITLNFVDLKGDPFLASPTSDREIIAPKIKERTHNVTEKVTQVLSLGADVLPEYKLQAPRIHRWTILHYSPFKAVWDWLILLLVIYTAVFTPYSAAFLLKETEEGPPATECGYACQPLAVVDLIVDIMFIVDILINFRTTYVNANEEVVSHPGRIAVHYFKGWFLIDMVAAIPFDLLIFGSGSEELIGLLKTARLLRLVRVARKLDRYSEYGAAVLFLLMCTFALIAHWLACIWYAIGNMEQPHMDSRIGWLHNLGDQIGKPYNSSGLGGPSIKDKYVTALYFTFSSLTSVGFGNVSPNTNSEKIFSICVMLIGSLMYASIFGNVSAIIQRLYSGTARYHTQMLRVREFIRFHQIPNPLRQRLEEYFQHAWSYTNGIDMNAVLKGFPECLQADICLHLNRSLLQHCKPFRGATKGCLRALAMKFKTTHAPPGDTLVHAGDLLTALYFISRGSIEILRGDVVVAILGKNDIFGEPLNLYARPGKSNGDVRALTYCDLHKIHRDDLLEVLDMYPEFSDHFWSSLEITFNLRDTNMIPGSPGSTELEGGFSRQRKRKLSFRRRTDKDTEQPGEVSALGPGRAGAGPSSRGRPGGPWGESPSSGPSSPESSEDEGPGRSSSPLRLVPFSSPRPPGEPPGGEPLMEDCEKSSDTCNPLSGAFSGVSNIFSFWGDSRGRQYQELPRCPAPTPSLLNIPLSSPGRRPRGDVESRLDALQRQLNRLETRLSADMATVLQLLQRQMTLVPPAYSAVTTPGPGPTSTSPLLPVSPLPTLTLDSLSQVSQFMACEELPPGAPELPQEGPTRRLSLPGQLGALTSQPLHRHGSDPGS

| Structure (SMILES) | hERG current change (%, negative = inhibition) at 10uM [%] |
| --- | --- |
| CCn1c(=O)cc(OCC(=O)NCCCN2CC(C)CC(C)C2)c2ccccc21 (centres unmarked) | -12.5 |
| O=C(NC1CC1)c1ccc2c(Cl)c3c(nc2c1)CCCC3 | -63.7 |
| O=C(C[n+]1ccc2ccccc2c1)c1cccc2ccccc12.[Br-] | -72.8 |
| O=C(NCc1ccco1)/C(=C/c1ccc(Cl)cc1)NC(=O)c1ccco1 | -14 |
| O=C(NCc1ccco1)c1cc([N+](=O)[O-])ccc1N1CCOCC1 | -25.4 |
| C=CCOc1ccc(/C=N/NC(=O)C(C)Sc2ccccn2)cc1OCC (centres unmarked) | 20.6 |
| Cc1nccn1CC(O)COC1CCCCC1 (centres unmarked) | 13 |
| Cc1ccc(-c2nc(CSc3nc4ccccc4c(=O)n3C)cs2)cc1 | 9.52 |
| O=C(O)c1cccc(S(=O)(=O)Nc2ccc3c(c2)OCO3)c1 | 23.4 |
| c1cncc(-c2nc3ccccc3s2)c1 | 2.39 |
| O=C(c1ccccc1)c1ccc(OCC(O)CN2CCOCC2)cc1 (centres unmarked) | -10.8 |
| COC(=O)CCC(C)N1CCC(Oc2ccc(C(=O)N3CCCC3)cc2)CC1 (centres unmarked) | -11 |
| CCOc1ccccc1NC(=O)N1CCC(c2nc3ccc(C)cc3[nH]2)CC1 | -55.5 |
| CCNCc1ccc(OCc2ccccc2F)c(OC)c1.Cl | -11 |
| N#Cc1c(N)nc2c(c1N)CC(COc1ccccc1)O2 (centres unmarked) | -6.98 |
| COc1ccc(CC(=O)Nc2sc3c(c2C(N)=O)CCCC3)cc1 | -1.39 |
| COc1ccc(OC)c2sc(NC(=O)c3ccc(S(=O)(=O)N4CCOCC4)cc3)nc12 | -2.05 |
| O=C(CCn1c(=O)[nH]c2ccsc2c1=O)N1CCN(c2ccc([N+](=O)[O-])cc2)CC1 | -35.2 |
| COc1ccc(CCN2CN(S(=O)(=O)c3ccccc3)c3nc4ccccc4nc32)cc1OC | -0.784 |
| O=C(NCCCN1CCCCCC1)c1ccc2c(Cl)c3c(nc2c1)CCCC3 | -53 |
| Cc1cccc(C)c1NC(=O)N1CCC(C(=O)c2ccc(F)cc2)CC1 | -22.6 |
| Cc1ccc(S(=O)(=O)NCCSCc2ccco2)cc1 | -4.42 |

| Structure (SMILES) | hERG current change (%, negative = inhibition) at 10uM [%] |
| --- | --- |
| O=C(CSC1=NS(=O)(=O)c2cc(Cl)ccc2N1)NCCc1ccccc1 | 15.4 |
| O=C(CCCc1c[nH]c2ccccc12)N[C@@H](Cc1c[nH]c2ccccc12)C(=O)O | 18.9 |
| Cc1ccc2oc(=O)cc(CN3CCOCC3)c2c1 | -8.53 |
| CCOC(=O)C1CCN(C(=O)COc2ccc(Br)cc2)CC1 | -32.1 |
| CC(Oc1ccccc1F)C(=O)NC1CCS(=O)(=O)C1 (centres unmarked) | 11 |
| CCOC(=O)CNC(=O)CSc1nnc(Cn2cnc3ccccc32)n1C | -0.389 |
| Cc1ccc(C(=O)N2CCN(C(=O)c3ccco3)CC2)cc1NC(=O)c1ccco1 | -44.1 |
| COc1ccc(-c2cc(=O)oc3cc(OC(C)C(=O)NCCCn4ccnc4)ccc23)cc1 (centres unmarked) | -50.8 |
| N#Cc1ccc(C(=O)N2CCN(S(=O)(=O)c3ccc(Br)s3)CC2)cc1 | -63.5 |
| Cc1cccc(CN2CCCC(C(=O)c3cccc(OC(C)C)c3)C2)n1 (centres unmarked) | -40 |
| CCOc1ccc(NC(=O)COc2ccc3c(c2)OCO3)cc1 | 1.04 |
| Cc1ccc(Cn2ccsc2=NC(=O)COC(=O)C(C)C)cc1 | -15.3 |
| CC1=CC(C)(C)N(C(=O)C(C)N2C(=O)c3ccccc3C2=O)c2ccc(C)cc21 (centres unmarked) | 2.88 |
| COc1ccc(Cl)cc1NC(=O)CN(C)C(=O)c1ccc(OCc2ccccc2)c(OC)c1 | 6.49 |
| COC(=O)CC1C(=O)NCCN1Cc1cn(-c2ccc(C)cc2)nc1-c1cccc(C)c1 (centres unmarked) | -9.55 |
| Cc1ccc(C(=O)c2coc3ccc(O)c(CN4CCN(C)CC4)c23)cc1 | -51.2 |
| CCOC(=O)c1c(CN2CCCCC2)n(C)c2cc(Br)c(OC)cc12 | -31.7 |
| CC(=O)Oc1ccc(-c2cc3ccccc3oc2=O)cc1 | 0.436 |
| COc1ccc(OC)c(/C=N/NC(=O)CCc2n[nH]c(=O)[nH]c2=O)c1 | 4.8 |
| Cc1ccccc1-c1nc(CN2CCC(C(=O)NCC3CCCO3)CC2)c(C)o1 (centres unmarked) | -54.5 |
| Cc1cccc(NC(=O)N2CCN(Cc3ccccc3)CC2)c1 | 8.14 |
| COc1cc2c(cc1OC)C(C)N(S(=O)(=O)c1cccs1)CC2 (centres unmarked) | -12.9 |
